Compounds without any hit were thinned out: in the full panel of roughly 79,000, 15% have a hit. Rule as the data show it: active = growth inhibition above about 70%; inactive = the rest.
Assays:
[1] = NCI Yeast Anticancer Drug Screen. Data for the rad50 strain (AID 155);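 also: 0% = growth of vehicle-only cultures of the same strain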; conditions: S. cerevisiae rad50 strain growth inhibition; at 50.0 µM; active compounds read high
Method in brief: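 Growth of the mutant yeast was measured after compound exposure and referenced to vehicle-treated cultures.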

[2] = NCI Yeast Anticancer Drug Screen. Data for the mec2-1 strain (AID 157); conditions: S. cerevisiae mec2-1 strain, at 50.0 µM, active compounds read high
Method in brief: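 Mutant yeast (mec2-1) grown with compound; growth inhibition relative to vehicle control reported.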

[3] = NCI Yeast Anticancer Drug Screen. Data for the sgs1 mgt1 strain (AID 161);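 also: 0% = growth of cultures given vehicle only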; conditions: S. cerevisiae sgs1 mgt1 strain, at 50.0 µM, active compounds read high
Method in brief: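 This yeast growth screen uses a strain with defined DNA-repair lesions; compound-treated growth is compared with vehicle-treated growth.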

[4] = NCI Yeast Anticancer Drug Screen. Data for the cln2 rad14 strain (AID 165);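 also: 0% = growth equal to vehicle treated cultures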; conditions: S. cerevisiae cln2 rad14 strain, at 50.0 µM, active compounds read high
Method in brief: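 Readout is yeast growth inhibition versus vehicle-treated controls, using a strain with cln2 and rad14 alterations exposed to compound.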

[5] = NCI Yeast Anticancer Drug Screen. Data for the bub3 strain (AID 167); conditions: S. cerevisiae bub3 mutant strain, at 50.0 µM, active compounds read high
Method in brief: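 Whole-cell yeast assay. The mutant strain was incubated with compounds, and growth inhibition was determined by comparison with vehicle-treated cells.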

[6] = NCI Yeast Anticancer Drug Screen. Data for the mlh1 rad18 strain (AID 175); conditions: S. cerevisiae mlh1 rad18 strain growth inhibition; at 50.0 µM; active compounds read high
Method in brief: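 Genetically defined yeast (DNA repair-deficient) exposed to compounds; growth inhibition determined relative to vehicle.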

Measured: growth inhibition

CC(=O)Oc1ccccc1/C=C1\N=C(c2ccccc2)OC1=O
inactive: [1] -5.25% | [2] 2.25% | [3] 1.85% | [4] -30.2% | [5] -5.25% | [6] -6.4%

Cc1ccc(C2=C(Cl)C(=O)C(c3ccc(C)cc3)=C(Cl)C2=O)cc1
inactive: [1] -15.8% | [2] 10.3% | [3] -13.8% | [4] -3.95% | [5] -57.5% | [6] -14.4%

CC(C)CC1=[N+]=C(NC#N)N=C(CCC(=O)Nc2ccccc2[N+](=O)[O-])C1
inactive: [1] -10.1% | [2] -5.5% | [3] -5.55% | [4] 20.9% | [5] 0.65% | [6] 1.7%

CCC1SCC(=O)N1c1nncs1 (stereo not given)
inactive: [1] 4.75% | [2] 18.9% | [3] 4.55% | [4] -8.6% | [5] 2.75% | [6] 2.95%

NC(=O)C(CCc1ccccc1)(CCc1ccccc1)c1ccc2ccccc2c1
inactive: [1] 19.5% | [2] 11.2% | [3] -2.85% | [4] 6.6% | [5] 29.8% | [6] 46%

CC(C)(C)OC(=O)N(CCNS(=O)(=O)c1cccc2cnccc12)CCC(=O)ON1C(=O)CCC1=O
inactive: [1] 4.7% | [2] -0.2% | [3] 17.8% | [4] 14.7% | [5] 23.3% | [6] 6.35%

O=C1COCCO1
inactive: [1] 2.45% | [2] -8.55% | [3] 6.45% | [4] -14% | [5] -6.55% | [6] -19.5%

Nc1ncnc(N)c1NC(=O)c1ccc(SCc2ccccc2)cc1
inactive: [1] -7.15% | [2] 20.9% | [3] 27.5% | [4] -21.2% | [5] 22.5% | [6] 22.2%

NC(=O)C(=CN1C(=O)/C(=C/c2ccccc2O)SC1=S)C(N)=O
inactive: [1] -21.6% | [2] 2.9% | [3] 10.9% | [4] 28.4% | [5] -4.85% | [6] -24.1%

C/C(=N\N=C(/C)c1cccc2ccccc12)c1cccc2ccccc12
inactive: [1] -8.9% | [2] -0.65% | [3] 4.7% | [4] -15.9% | [5] -17.7% | [6] -36.2%

C=CCOC(=O)C1CCCCC1C(=O)OCC=C (stereo not given)
inactive: [1] 1.45% | [2] -1.65% | [3] 1.4% | [4] 3.3% | [5] 21.6% | [6] 1.9%

CCCC1SCC(C)(C)NC1=O (stereo not given)
inactive: [1] 4.85% | [2] 3.25% | [3] -1.9% | [4] -18.4% | [5] 7.05% | [6] -2.4%

Cc1c(-c2ccc(N)cc2)c(=O)oc2cc(O)ccc12
inactive: [1] -8.65% | [2] -11.1% | [3] -2.2% | [4] 33% | [5] 8.1% | [6] 8.55%

COc1cc(OC)c(N=Nc2c(C)nc(N)nc2-c2ccccc2)cc1Cl
inactive: [1] 44.6% | [2] 5.45% | [3] 19.2% | [4] 20.3% | [5] 4.6% | [6] 23.9%

Cc1cc(C)nc(NC(=O)COc2ccc(Cl)cc2)c1
inactive: [1] -15.7% | [2] 5.95% | [3] -20.8% | [4] -39.7% | [5] -37.5% | [6] -14.8%

O=S1(=O)C=C(c2ccccc2)C1
inactive: [1] -8.25% | [2] -2.4% | [3] -19.8% | [4] -33.4% | [5] 4.25% | [6] 8.6%

Nc1ccc(N2N=C(N3CCCC3)CC2=O)cc1
inactive: [1] -26.6% | [2] -48.8% | [3] -10.8% | [4] 1.2% | [5] -12.7% | [6] -23.4%

CC1=C(C)C2C3C(=O)NC(=O)C3C1C1C3C(=O)NC(=O)C3C21 (stereo not given)
inactive: [1] -21.8% | [2] -7.75% | [3] 7.3% | [4] -12.8% | [5] 10.1% | [6] 17.1%

COc1ccc(Cc2cc3c(cc2OC(C)=O)OCO3)cc1
inactive: [1] -4.2% | [2] -10.3% | [3] -5.75% | [4] 8.9% | [5] 38.2% | [6] 7.25%

Cc1ccc(NC(=O)COc2cc(Cl)c(Cl)cc2Cl)cc1[N+](=O)[O-]
inactive: [1] -8.55% | [2] -9.1% | [3] -6.6% | [4] 10.2% | [5] 0.1% | [6] 0.4%

Oc1cc(O)c2c(c1)O[C@@H](c1ccc(O)c(O)c1)[C@H](O)C2
inactive: [1] 5.75% | [2] -37.4% | [3] 0.2% | [4] 6.15% | [5] -12.7% | [6] 7.55%

CCOC(=O)c1cnc2c(cnn2C(C)C)c1NN
inactive: [1] -15.6% | [2] -9.05% | [3] 48.2% | [4] -23.9% | [5] 53.4% | [6] -15.4%

C=C1CCCC2OC(OC)CCC12 (stereo not given)
inactive: [1] -23.4% | [2] -10.8% | [3] -6.5% | [4] 0.75% | [5] -21.9% | [6] -10.6%

O=C(O)c1cc2cc(Br)ccc2c(Br)c1O
inactive: [1] -3.75% | [2] -25.7% | [3] -8% | [4] -71.3% | [5] -24.2% | [6] -3.85%

CC1(C)N=C(N)N=C(N)N1c1cccc(CO)c1
inactive: [1] 0.5% | [2] 9.5% | [3] 1.15% | [4] -2.45% | [5] 15.2% | [6] 28.2%

O=C1C=C(Nc2ccccc2C(=O)CC(=O)C(=O)Nc2ccc(Cl)cc2)c2ccccc2C1=O
inactive: [1] 5.05% | [2] 0.95% | [3] 6.9% | [4] -3.05% | [5] 42.5% | [6] 9.8%

COc1ccc(Br)c(CN2CCc3ccccc32)c1OS(=O)(=O)c1ccc(C)cc1
inactive: [1] 13.8% | [2] -0.3% | [3] 18.7% | [4] 4.1% | [5] 5.45% | [6] 12.4%

CN(C)c1nc2ccccn2c1C(=O)c1ccccc1
inactive: [1] 4.85% | [2] -0.1% | [3] -12.8% | [4] -19.4% | [5] -0.6% | [6] -5.5%

CCCCn1c2c(c3ccccc3c1=O)C(=O)c1ccccc1-2
inactive: [1] 12.1% | [2] -15.7% | [3] -4.8% | [4] 2.1% | [5] -18% | [6] -53%

Cc1ccnc(N=C/C=C2/C=CC=CN2O)c1
inactive: [1] 0.25% | [2] -9.35% | [3] 1.75% | [4] 5.55% | [5] -8.45% | [6] -11.8%

C/C(O)=C(/N=Nc1ccc(-c2nc3ccc(C)c(S(=O)(=O)O)c3s2)cc1)C(=O)Nc1ccccc1
inactive: [1] 12.7% | [2] -22.5% | [3] 21.2% | [4] 16% | [5] 19.9% | [6] 26.9%

ONc1ccc(Cl)cc1
inactive: [1] -8.85% | [2] -11.8% | [3] -2.7% | [4] -10.8% | [5] 21.1% | [6] -6.6%

CCC1=C(CC2NCCc3ccccc32)CC2c3cc(OC)c(OC)cc3CCN2C1 (stereo not given)
inactive: [1] -9.9% | [2] -12.1% | [3] -14.7% | [4] 3.9% | [5] -28% | [6] -11.1%

Cc1ccc(C#N)c2c1CCC2
inactive: [1] 2.65% | [2] -10.7% | [3] 3.05% | [4] -50% | [5] -13% | [6] 2.6%

Cc1ccc(Sc2cccc3c2C(=O)c2c(Sc4ccc(C)cc4)cccc2C3(Br)c2ccccc2)cc1
inactive: [1] 13.9% | [2] -8.95% | [3] -2.95% | [4] -27.2% | [5] -0.15% | [6] 0.1%

O=C(/C=C/c1ccc(O)c(O)c1)OC1C[C@@](O)(C(=O)O)C[C@@H](O)[C@H]1OC(=O)/C=C/c1ccc(O)c(O)c1 (stereo not given in full)
inactive: [1] 17.8% | [2] -14.1% | [3] 21.1% | [4] -2.95% | [5] -6% | [6] 25.9%

O=C(S)c1ccccc1Br
inactive: [1] 1.45% | [2] 0% | [3] 11.6% | [4] -54.9% | [5] -8% | [6] 3.8%

COc1ccc(C(=O)/C=C/c2ccc(OCCCCCCCCCCOc3ccc(/C=C/C(=O)c4ccc(OC)cc4)cc3)cc2)cc1
inactive: [1] -14.2% | [2] -14.8% | [3] -17% | [4] -15.2% | [5] -30.4% | [6] -17.4%

NC(c1ccccc1)(c1ccccc1)c1ccccc1
inactive: [1] 20.1% | [2] 2.9% | [3] 43.9% | [4] -9.8% | [5] 19.4% | [6] 11%

O=C(O)C(Br)C(Br)C(=O)Nc1ccc(Br)cc1 (stereo not given)
inactive: [1] -6.35% | [2] -24.4% | [3] 22.8% | [4] -3.85% | [5] 34.1% | [6] 27.4%

From PubChem BioAssay (NCI)
